Measured values reported in PubChem BioAssay AID1540 (National Center for Advancing Translational Sciences (NCATS), 2009).
“And” between values parts separate entries of the source, which are not always exact repeats. Equal values may be shown once. Results filed as inconclusive are left out. More than one record can exist for a structure, and the calls need not agree. The source made the active and inactive calls. Calls follow the shape of the dose curve; as a rule, active = well fitted activation curve with a large enough effect; inconclusive = small, poorly fitted or top-dose-only effect, or effect the other way; inactive = flat fitted curve, though single readings scatter.

target: Pyruvate kinase PKM (Homo sapiens) (UniProt P14618); assay: Secondary assay for Activators of Human Pyruvate Kinase M2 isoform; settings: purified hPK-M2, LDH-coupled NADH fluorescence kinetic; series mostly up to 57.5 µM
Sequence (P14618 whole entry, looked up, canonical isoform): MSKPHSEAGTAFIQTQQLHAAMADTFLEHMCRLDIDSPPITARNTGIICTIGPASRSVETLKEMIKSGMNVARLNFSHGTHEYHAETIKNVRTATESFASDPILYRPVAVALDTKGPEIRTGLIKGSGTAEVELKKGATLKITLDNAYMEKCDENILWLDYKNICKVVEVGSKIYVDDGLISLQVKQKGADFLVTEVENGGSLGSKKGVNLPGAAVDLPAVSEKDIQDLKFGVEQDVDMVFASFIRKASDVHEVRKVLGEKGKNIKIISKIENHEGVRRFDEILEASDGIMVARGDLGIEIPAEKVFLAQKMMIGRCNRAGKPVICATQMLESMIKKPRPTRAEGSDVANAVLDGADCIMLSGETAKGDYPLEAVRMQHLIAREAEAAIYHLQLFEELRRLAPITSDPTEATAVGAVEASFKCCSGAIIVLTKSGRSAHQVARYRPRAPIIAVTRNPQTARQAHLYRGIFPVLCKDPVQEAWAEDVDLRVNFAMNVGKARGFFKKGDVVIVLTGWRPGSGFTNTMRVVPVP
Excerpt: Confirmatory assay NIH Chemical Genomics Center [NCGC] Matthew G. Vander Heiden, M.D., Ph.D. [Harvard Medical School, 77 Avenue Louis Pasteur, Boston, MA 02115] NCGC Assay Overview: Human pyruvate kinase muscle 2 (hPK-M2)enzyme was supplied as a highly purified (>95% pure) preparation from Harvard Medical School and a secondary assay was used to evaluate compounds. This assay couples the formation of pyruvate from hPK-M2 using lactate dehydrogenase (LDH) and NADH. The depletion of NADH is followed in a fluorescent-based kinetic assay that follows the formation of pyruvate to lactate, as catalyzed LDH (described by Hannaert et al., 2002)1 Pyruvate kinase substrates, PEP and ADP, were present in the assay at 0.1 mM and 4 mM respectively. In this kinetic assay initial rates were determined by following the fluorescence of NADH depletion.
NCGC Assay Protocol Summary: Three uL of substrate mix (final concentration, 50 mM Tris-Cl pH 8.0, 200 mM KCl, 15 mM MgCl2, 0.1 mM PEP, 4.0 mM ADP, and 0.2 mM NADH) was dispensed into black-solid 1536 well plates. 23 nL of compounds were delivered by a pin tool and 1 uL of enzyme mix (final concentrations, 10 nM hPK-M2 and 1 uM of LDH) was added. Plates were immediately placed in ViewLux (Perkin Elmer) and NADH fluorescence was determined at 30 second exposure intervals for between 3 and 6 minutes. Data were normalized to the uninhibited and EC100 activation using known activators such as fructose-bis-phosphate.

Compound	Potency
Cn1c2cc([N+](=O)[O-])sc2c2cnn(Cc3ccccc3F)c(=O)c21	251 nM (active)
Cc1cc2c(s1)c1cnn(Cc3ccc(F)c(F)c3F)c(=O)c1n2C	1260 nM (active)
CCc1cc2c(s1)c1cnn(Cc3ccccc3F)c(=O)c1n2C	631 nM (active)
COc1cc(F)c(S(=O)(=O)N2CCCN(S(=O)(=O)c3ccc(N)cc3)CC2)c(F)c1	1300 nM (active)
Cn1c2cc(S(C)=O)sc2c2cnn(Cc3ccccc3F)c(=O)c21 (stereo not given)	398 nM (active)
Cc1cc2c(s1)c1cnn(Cc3cccc(F)c3)c(=O)c1n2C	1260 nM (active)
O=S(=O)(c1ccc2c(c1)OCCO2)N1CCN(S(=O)(=O)c2ccccn2)CC1	2820 nM (active)
Cn1c2cc(Br)sc2c2cnn(Cc3c(F)cccc3Cl)c(=O)c21	794 nM (active)
C=Cc1cc(F)c(S(=O)(=O)N2CCN(S(=O)(=O)c3ccc4c(c3)OCCO4)CC2)cc1F	2000 nM (active)
O=S(=O)(c1ccc2c(c1)OCCO2)N1CCN(S(=O)(=O)c2cccc[n+]2[O-])CC1	4470 nM (active)
COc1ccc(S(=O)(=O)N2CCN(S(=O)(=O)c3c(F)cccc3F)CC2)cc1	inactive and 141 nM (active)
Cc1cc2c(s1)c1cnn(Cc3cc(C(F)(F)F)cc(Cl)c3F)c(=O)c1n2C	562 nM (active)
O=C(O)c1cc(F)c(S(=O)(=O)N2CCN(S(=O)(=O)c3ccc4c(c3)OCCO4)CC2)cc1F	31600 nM (active)
COc1cc2c(s1)c1cnn(Cc3ccccc3F)c(=O)c1n2C	158 nM (active)
O=S(=O)(c1ccc2c(c1)OCO2)N1CCN(S(=O)(=O)c2c(F)cccc2F)CC1	708 nM (active)
Cn1ccc2cc(S(=O)(=O)N3CCN(S(=O)(=O)c4c(F)cccc4F)CC3)ccc21	1410 nM (active)
CC(=O)Nc1ccc(S(=O)(=O)N2CCCN(S(=O)(=O)c3ccc4c(c3)OCCO4)CC2)cc1	2590 nM (active)
CC1(C)CCc2cc(S(=O)(=O)N3CCN(S(=O)(=O)c4c(F)cccc4F)CC3)ccc2O1	5.01 µM (active) and 631 nM (active)
COc1cc(F)c(S(=O)(=O)N2CCN(S(=O)(=O)c3cccc(N)c3)CC2)c(F)c1	73 nM (active)
CS(=O)(=O)Nc1cccc(-c2cc(F)c(S(=O)(=O)N3CCN(S(=O)(=O)c4ccc5c(c4)OCCO5)CC3)cc2F)c1	inactive

Compound	Potency
COc1cc(F)c(S(=O)(=O)N2CCCN(S(=O)(=O)c3cccc(NC(C)=O)c3)CC2)c(F)c1	2910 nM (active)
COc1ccc(S(=O)(=O)N2CCN(S(=O)(=O)c3ccc4c(c3)OCCO4)CC2)cc1	562 nM (active)
O=S(=O)(c1ccc2c(c1)OCCO2)N1CCN(S(=O)(=O)c2cc(F)c(Br)cc2F)CC1	708 nM (active)
COCCCc1cc(F)c(S(=O)(=O)N2CCN(S(=O)(=O)c3ccc4c(c3)OCCO4)CC2)cc1F	3160 nM (active)
Cc1cc2[nH]c3c(=O)n(Cc4ccccc4F)ncc3c2s1	708 nM (active)
O=C1CN(S(=O)(=O)c2ccc3c(c2)OCCO3)CCN1S(=O)(=O)c1c(F)cccc1F	2820 nM (active)
COc1cc(F)c(S(=O)(=O)N2CCN(S(=O)(=O)c3ccco3)CC2)c(F)c1	116 nM (active)
Cn1c2cc(Br)sc2c2cnn(Cc3ccc(F)cc3)c(=O)c21	794 nM (active)
O=S(=O)(c1c(F)cccc1F)N1CCN(S(=O)(=O)c2c(F)cccc2F)CC1	126 nM (active)
Cn1c2cc(B(O)O)sc2c2cnn(Cc3c(F)cccc3Cl)c(=O)c21	6310 nM (active)
O=S(=O)(c1ccc2c(c1)OCCO2)N1CCN(S(=O)(=O)c2c(F)ccc(O)c2F)CC1	355 nM (active)
C[C@@H]1CN(S(=O)(=O)c2ccc3c(c2)OCCO3)CCN1S(=O)(=O)c1c(F)cccc1F	3550 nM (active)
Cn1c2cc(Br)sc2c2cnn(Cc3c(F)cccc3F)c(=O)c21	631 nM (active)
Cn1c2ccsc2c2cnn(Cc3ccccc3F)c(=O)c21	2510 nM (active)
Cc1cc2c(s1)c1cnn(Cc3ccc(C)c(F)c3F)c(=O)c1n2C	141 nM (active)
COC(=O)c1cc(F)c(S(=O)(=O)N2CCN(S(=O)(=O)c3ccc4c(c3)OCCO4)CC2)cc1F	355 nM (active)
Cc1cc2c(s1)c1cnn(Cc3ccccc3)c(=O)c1n2C	199 nM (active)
COC/C=C/c1cc(F)c(S(=O)(=O)N2CCN(S(=O)(=O)c3ccc4c(c3)OCCO4)CC2)cc1F	17800 nM (active)
COc1cc(F)c(S(=O)(=O)N2CCCN(S(=O)(=O)c3ccc(NC(C)=O)cc3)CC2)c(F)c1	6510 nM (active)
O=S(=O)(c1cccc(O)c1)N1CCN(S(=O)(=O)c2c(F)cccc2F)CC1	183 nM (active)
